Source: PubChem BioAssay (NCATS)
Inconclusive results are not listed. Active and inactive are the calls of the source. Calls come from the whole dose curve; as a rule, active = well fitted inhibition curve with a large enough effect; inconclusive = small, poorly fitted or top-dose-only effect; inactive = flat fitted curve, though single readings scatter.

Experiments:
PC49 = experiment: qHTS profiling for inhibitors of Plasmodium falciparum proliferation (AID 504749); note: potency is the fitted concentration of half-maximal effect; details: P. falciparum in erythrocytes, SYBR Green DNA, 72 h; series mostly up to 28.7 µM
Summary of the method: (§1)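 P. falciparum-infected erythrocytes (0.3% parasitemia, 2.5% hematocrit) incubated with compound 72 h at 37 C, 5% CO2. Parasite DNA detected by SYBR Green after lysis, overnight at room temperature; normalised to 0.29 uM artemisinin and DMSO.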

SC27B = experiment: as above; details: P. falciparum in erythrocytes, SYBR Green DNA, 72 h; series mostly up to 28.7 µM
Summary of the method: as §1

TAB109 = experiment: as above; details: P. falciparum in erythrocytes, SYBR Green DNA, 72 h; series mostly up to 28.7 µM
Summary of the method: as §1

CRL-7250 = normal cell line; experiment: Cytotoxic Profiling of Annotated Libraries Using Quantitative High-Throughput Screening (AID 1296008); details: Five cell lines viability, CellTiter-Glo ATP luminescence, 48-72 h; active compounds read low; for max response: % is set by controls: 0 for no effect and ±100 for the full control effect
Summary of the method: (§2)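 Cells exposed to compounds for 48 or 72 hr at 37 degrees Celsius. Viability read as ATP-coupled luminescence with CellTiter-Glo after 10 min at room temperature.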

HEK293 = experiment: as above; details: Five cell lines viability, CellTiter-Glo ATP luminescence, 48-72 h; active compounds read low
Summary of the method: as §2

HaCat [1] = experiment: as above; details: Five cell lines viability, CellTiter-Glo ATP luminescence, 48-72 h; active compounds read low
Summary of the method: as §2

KB-3-1 = experiment: as above; details: Five cell lines viability, CellTiter-Glo ATP luminescence, 48-72 h, active compounds read low
Summary of the method: as §2

NIH3T3 = experiment: as above; details: Five cell lines viability, CellTiter-Glo ATP luminescence, 48-72 h; active compounds read low
Summary of the method: as §2

MCC-13 = experiment: qHTS assay to identify novel small-molecules to repurpose for Merkel cell carcinoma treatment (AID 1296009); details: MCC and control cell lines, CellTiter-Glo viability, 72 h; series mostly up to 46 µM
Summary of the method: (§3)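 Cells were treated for 72 hr at 37 degree celsius with compounds in 8- or 11-point dose response. Viability was read by CellTiter-Glo luminescence, normalized to no-cell (cytotoxicity) and DMSO controls.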

MCC-26 = experiment: as above; details: MCC and control cell lines, CellTiter-Glo viability, 72 h; series mostly up to 46 µM
Summary of the method: as §3

MKL-1 = experiment: as above; details: MCC and control cell lines, CellTiter-Glo viability, 72 h; series mostly up to 46 µM
Summary of the method: as §3

MKL-2 = experiment: as above; details: MCC and control cell lines, CellTiter-Glo viability, 72 h; series mostly up to 46 µM
Summary of the method: as §3

HACAT [2] = experiment: as above; details: MCC and control cell lines, CellTiter-Glo viability, 72 h; at 44.8 µM (top of the series) unless noted
Summary of the method: as §3

HEK293T = experiment: as above; details: MCC and control cell lines, CellTiter-Glo viability, 72 h; at 44.8 µM (top of the series) unless noted
Summary of the method: as §3

PAD = experiment: qHTS profiling for inhibitors of Plasmodium falciparum proliferation (AID 504749); note: potency is the fitted concentration of half-maximal effect; details: P. falciparum in erythrocytes, SYBR Green DNA, 72 h; series mostly up to 28.7 µM
Summary of the method: as §1

PC15 = experiment: as above; details: P. falciparum in erythrocytes, SYBR Green DNA, 72 h; series mostly up to 28.7 µM
Summary of the method: as §1

PC26 = experiment: as above; details: P. falciparum in erythrocytes, SYBR Green DNA, 72 h; series mostly up to 28.7 µM
Summary of the method: as §1

TAB113 = experiment: as above; details: P. falciparum in erythrocytes, SYBR Green DNA, 72 h; series mostly up to 28.7 µM
Summary of the method: as §1

TAB165 = experiment: as above; details: P. falciparum in erythrocytes, SYBR Green DNA, 72 h; series mostly up to 28.7 µM
Summary of the method: as §1

W2 = experiment: as above; details: P. falciparum in erythrocytes, SYBR Green DNA, 72 h; series mostly up to 28.7 µM
Summary of the method: as §1
Note: nearly all actives have a fitted effect of over 60% in size.

CC(=O)N(CC(O)CO)c1c(I)c(C(=O)NCC(O)CO)c(I)c(C(=O)NCC(O)CO)c1I (configuration not stated)
inactive: Potency (PC49) | Potency (SC27B) | Potency (TAB109) | outcome (CRL-7250) | max response (HEK293) 1.45% | max response (HaCat [1]) 3.3% | max response (KB-3-1) -10.7% | outcome (NIH3T3) | outcome (MCC-13) | outcome (MCC-26) | outcome (MKL-1) | outcome (MKL-2)

CCCCCOC(=O)Nc1nc(=O)n([C@@H]2O[C@H](C)[C@@H](O)[C@H]2O)cc1F
inactive: outcome (CRL-7250) | outcome (HEK293) | outcome (HaCat [1]) | max response (NIH3T3) 3.66% | outcome (HACAT [2]) | outcome (HEK293T) | outcome (MCC-13) | outcome (MKL-1) | outcome (MKL-2)

Nc1ncnc(Nc2ccccc2)n1
inactive: Potency (PAD) | Potency (PC15) | Potency (PC26) | Potency (PC49) | Potency (SC27B) | Potency (TAB109) | Potency (TAB113) | Potency (TAB165) | Potency (W2) | max response (CRL-7250) -1.48% | max response (HEK293) -7.91% | max response (HaCat [1]) 0.531% | max response (KB-3-1) 3.24% | outcome (NIH3T3) | outcome (MCC-13) | outcome (MCC-26) | outcome (MKL-1) | outcome (MKL-2)

CCCC(O)C(CC)CO (configuration not stated)
inactive: Potency (PAD) | Potency (PC15) | Potency (PC26) | Potency (PC49) | Potency (SC27B) | Potency (TAB109) | Potency (TAB113) | Potency (TAB165) | Potency (W2) | max response (CRL-7250) -3.08% | max response (HEK293) -1.45% | max response (HaCat [1]) -9.38% | max response (KB-3-1) 9.23% | outcome (NIH3T3) | outcome (MCC-13) | outcome (MCC-26) | outcome (MKL-1) | outcome (MKL-2)

Cc1ncc(CO)c(CN)c1O
inactive: Potency (PC15) | Potency (PC26) | Potency (PC49) | Potency (SC27B) | Potency (TAB109) | Potency (TAB113) | Potency (TAB165) | max response (CRL-7250) -0.831% | max response (HEK293) -5.62% | max response (HaCat [1]) -4.24% | max response (KB-3-1) -2% | outcome (NIH3T3) | outcome (MCC-13) | outcome (MCC-26) | outcome (MKL-1) | outcome (MKL-2)

O=c1[nH]c2cc(C(F)(F)F)c(N3CCOCC3)cc2n(CP(=O)(O)O)c1=O
inactive: Potency (PAD) | Potency (PC15) | Potency (PC26) | Potency (PC49) | Potency (SC27B) | Potency (TAB109) | Potency (TAB113) | Potency (TAB165) | Potency (W2) | outcome (CRL-7250) | max response (HEK293) 2.88% | max response (HaCat [1]) 2.4% | max response (KB-3-1) 8.61% | outcome (NIH3T3) | outcome (MCC-13) | outcome (MKL-1) | outcome (MKL-2)

O=C(c1ccccc1)C(O)c1ccccc1 (configuration not stated)
inactive: Potency (PAD) | Potency (PC15) | Potency (PC26) | Potency (SC27B) | Potency (TAB109) | Potency (TAB113) | Potency (TAB165) | max response (CRL-7250) -6.36% | max response (HEK293) -4.36% | max response (HaCat [1]) -0.758% | max response (KB-3-1) -15.7% | outcome (NIH3T3) | outcome (MCC-13) | outcome (MCC-26) | outcome (MKL-1) | outcome (MKL-2)

Cc1[nH]c(C)c(Cl)c(=O)c1Cl
inactive: Potency (PAD) | Potency (PC49) | Potency (SC27B) | Potency (TAB109) | Potency (TAB113) | outcome (CRL-7250) | max response (HEK293) -10% | max response (HaCat [1]) -2.26% | max response (KB-3-1) -14.2% | max response (NIH3T3) -10.7% | outcome (MCC-13) | outcome (MKL-1) | outcome (MKL-2)

CCN(CC)CCOC(=O)C(c1ccccc1)c1ccccc1
active: Potency (W2) 7.57 µM
inactive: Potency (PAD) | Potency (PC15) | Potency (PC26) | Potency (PC49) | Potency (SC27B) | Potency (TAB109) | Potency (TAB113) | Potency (TAB165) | max response (CRL-7250) 4.76% | max response (HEK293) -4.53% | max response (HaCat [1]) -2.12% | max response (KB-3-1) 0.686% | max response (NIH3T3) -4.35% | outcome (MCC-13) | outcome (MCC-26) | outcome (MKL-1) | outcome (MKL-2)

NC(=O)c1ccc([N+](=O)[O-])cc1Cl
inactive: Potency (PC49) | Potency (SC27B) | max response (CRL-7250) 3.21% | max response (HEK293) -0.167% | max response (HaCat [1]) -15.2% | max response (KB-3-1) 1.89% | outcome (NIH3T3) | outcome (MCC-13) | outcome (MCC-26) | outcome (MKL-1) | outcome (MKL-2)

NC(=O)NS(=O)(=O)c1ccc(N)cc1
inactive: Potency (PAD) | Potency (PC15) | Potency (PC26) | Potency (PC49) | Potency (SC27B) | Potency (TAB109) | Potency (TAB113) | Potency (TAB165) | Potency (W2) | max response (CRL-7250) -2.79% | max response (HEK293) -4.98% | max response (HaCat [1]) 2.87% | max response (KB-3-1) 0.448% | outcome (NIH3T3) | outcome (MCC-13) | outcome (MCC-26) | outcome (MKL-1) | outcome (MKL-2)

Cc1c(C)c2c(c(C)c1OC(=O)c1cccnc1)CC[C@@](C)(CCC[C@H](C)CCC[C@H](C)CCCC(C)C)O2
inactive: Potency (PAD) | Potency (PC15) | Potency (PC26) | Potency (PC49) | Potency (SC27B) | Potency (TAB109) | Potency (TAB113) | Potency (TAB165) | Potency (W2) | outcome (CRL-7250) | max response (HEK293) -1.31% | max response (HaCat [1]) 0.9% | max response (KB-3-1) 1.29% | outcome (NIH3T3) | outcome (MCC-13) | outcome (MKL-1) | outcome (MKL-2)

CCCCCCCC(=O)OCC(O)CO (configuration not stated)
inactive: Potency (PAD) | Potency (PC15) | Potency (PC26) | Potency (PC49) | Potency (SC27B) | Potency (TAB109) | Potency (TAB113) | Potency (TAB165) | Potency (W2) | max response (CRL-7250) -18.7% | max response (HEK293) -8.91% | max response (HaCat [1]) -12% | max response (KB-3-1) -2.18% | max response (NIH3T3) -10.3% | outcome (MCC-13) | outcome (MKL-1) | outcome (MKL-2)

CC(=O)NCc1c(I)c(NC(C)=O)c(I)c(C(=O)O)c1I
active: Potency (PC49) 0.005 µM
inactive: Potency (PAD) | Potency (PC15) | Potency (PC26) | Potency (SC27B) | Potency (TAB109) | Potency (TAB113) | Potency (TAB165) | Potency (W2) | max response (CRL-7250) 3.86% | max response (HEK293) -1.82% | max response (HaCat [1]) -5.93% | max response (KB-3-1) 5.09% | max response (NIH3T3) -4.33% | outcome (MCC-13) | outcome (MKL-1) | outcome (MKL-2)
